Screening data (PubChem)
GPT2 inh = GPT2 alanine aminotransferase inhibition | Q8TD30 | Recombinant GPT2, coupled pyruvate oxidase/HRP Amplex Red fluorescence | Potency, µM (titrated, usually from 57.7 µM), actives largely listed as inhibitors | hit rate 0.25% among 100,000; also: nearly all actives have a fitted effect of over 60% in size
Target sequence (Q8TD30 whole entry, looked up): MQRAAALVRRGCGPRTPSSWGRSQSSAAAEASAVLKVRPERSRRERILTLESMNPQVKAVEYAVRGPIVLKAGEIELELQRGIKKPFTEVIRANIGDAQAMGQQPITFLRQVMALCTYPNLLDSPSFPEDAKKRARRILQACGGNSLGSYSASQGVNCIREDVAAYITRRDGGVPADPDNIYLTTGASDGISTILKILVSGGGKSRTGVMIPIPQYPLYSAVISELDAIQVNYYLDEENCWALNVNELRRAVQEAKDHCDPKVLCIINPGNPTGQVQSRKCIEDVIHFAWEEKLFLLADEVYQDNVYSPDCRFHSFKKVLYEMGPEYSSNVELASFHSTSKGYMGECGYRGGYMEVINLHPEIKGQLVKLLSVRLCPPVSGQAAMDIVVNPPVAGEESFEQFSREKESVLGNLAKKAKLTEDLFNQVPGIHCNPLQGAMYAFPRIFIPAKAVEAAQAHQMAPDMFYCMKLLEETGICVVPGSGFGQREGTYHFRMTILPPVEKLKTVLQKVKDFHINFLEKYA
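Fluorescence read-out: pyruvate from GPT2 turnover coupled to pyruvate oxidase, HRP and Amplex Red (0.2mM ThPP, 0.2U/mL PO and HRP, 50uM Amplex final). Substrates 250uM a-KG, 2mM L-alanine; enzyme 10ng/uL; 30 min RT.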
3T3 cytotox = cytotoxic compounds in NIH 3T3 cells; hit rate 4.3% among 94,000; Potency, µM (highest dose often 96.7 µM), most hits filed as inhibitors; NIH 3T3 viability, CellTiter-Glo ATP luminescence, 48-72 h; AID 1345082; also: nearly all actives have a fitted effect of over 55% in size
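First NIH 3T3 cells are plated at 400 cells/well; next compound is pinned in; then plates incubate 48 or 72 hr at 37 °C; finally CellTiter-Glo is added and luminescence read after 10 min.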
NPR1 antag = human Npr1 receptor antagonism; Potency, µM (titrated, usually from 46.3 µM), actives largely listed as inhibitors; hit rate 1.6% among 76,000; AID 1347048; HEK293 hNpr1 GloSensor cGMP, ANP-stimulated luminescence; P16066; calls by dose curve; also: nearly all actives have a fitted effect of over 60% in size
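HEK293 cells stably expressing human Npr1 and cGMP GloSensor pGS-40F, loaded 2 h with 2% GloSensor reagent, given compound 30 min at room temperature. Luminescence read before and 20 min after 0.1 nM hNppA.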
HEK cytotox = HEK 293 cell cytotoxicity; AID 1345083; Potency, µM (highest dose often 115 µM), hits mostly inhibitors; HEK 293 viability, ATP luminescence (CellTiter-Glo), 48-72 h; hit rate 6.6% among 94,000; also: nearly all actives have a fitted effect of over 60% in size
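ATP-coupled CellTiter-Glo luminescence served as viability read-out, recorded 10 min after reagent addition at room temperature. HEK 293 cells, 250 cells/well, had been incubated with pintool-transferred compound for 48 or 72 hr at 37 degree Celsius.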
FLuc inh = inhibitors of firefly (Photinus pyralis) luciferase; P08659; purified P. pyralis luciferase, luminescence, biochemical; Potency, µM (highest dose often 115 µM), usual class: inhibitors; hit rate 2.5% among 76,000; AID 1347043; also: nearly all actives have a fitted effect of over 65% in size
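Luminescence read by CCD imaging after purified firefly luciferase (10nM final) was added to substrate buffer holding 10uM D-luciferin and 10uM ATP, pH 7.5, pre-dosed with compound.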
A number is an active result. The list is not random: actives were taken first. Their share in the collection is about 10%. Unless noted, calls follow the shape of the dose curve; as a rule, active = well fitted curve in the direction sought with a large enough effect; inconclusive = small, poorly fitted or top-dose-only effect, or another doubt; inactive = no such curve, though single readings can be large; an effect the other way counts as inactive or inconclusive.

Screening COc1ccc(C(=O)NCC2(COc3ccccc3)C[C@@H](O)[C@@H](O)C2)cc1 (some centres not stated) returned GPT2 inh inactive, 3T3 cytotox 44.7µM, NPR1 antag inactive, HEK cytotox inactive and FLuc inh inactive.
`O=C(Cc1ccc(F)cc1)N1CCC(C(=O)N2CCC(c3nc4ncccc4[nH]3)CC2)CC1` gave GPT2 inh inactive, 3T3 cytotox inactive and HEK cytotox inactive.
`COc1cccc(-c2cc3c(=O)n(CCNC(=O)c4nn(C)c5ccccc45)ccn3n2)c1` gave GPT2 inh inactive, 3T3 cytotox inconclusive, NPR1 antag inactive, HEK cytotox inconclusive and FLuc inh inconclusive.
`O=C(NC1CCN(C(=O)c2ccc(-c3cncnc3)cc2)CC1)c1ccc(F)cc1` gave GPT2 inh inactive, 3T3 cytotox inactive and HEK cytotox inconclusive.
For Cc1cccc(-c2cccc(CN3CCC(NC(=O)c4ccccc4Cl)CC3)c2)c1 the results were GPT2 inh inactive, 3T3 cytotox inconclusive and HEK cytotox inconclusive.
N#Cc1cccc(-c2c(C(=O)NC3CC3)nc3sccn23)c1 was read as GPT2 inh inactive, 3T3 cytotox inactive and HEK cytotox inactive.
For COc1ccc(NC(=O)Cc2c[nH]c3ncc(-c4ccccc4)cc23)cc1OC the results were GPT2 inh inactive, 3T3 cytotox inconclusive, NPR1 antag inconclusive, HEK cytotox 89.1µM and FLuc inh inactive.
`c1cc(-c2cc3c(ccn3Cc3ccncc3)c(N3CCOCC3)n2)c2cc[nH]c2c1` gave GPT2 inh inactive, 3T3 cytotox 35µM, NPR1 antag inactive, HEK cytotox 32µM and FLuc inh inactive.
For COc1ccccc1Nc1ccnc(N2CCC(C(=O)NCCc3ccc(F)cc3)CC2)n1 the results were GPT2 inh inactive, 3T3 cytotox inconclusive and HEK cytotox inconclusive.
C[S+](=O)([O-])c1ccc(-c2nccc3c(=O)cc(-c4ccncc4)oc23)cc1 was read as GPT2 inh inactive, 3T3 cytotox 32µM, NPR1 antag inactive, HEK cytotox inconclusive and FLuc inh inactive.
CN(Cc1ccc(-c2ccccc2)cc1)C(=O)Cc1ccc(F)cc1 was read as GPT2 inh inactive, 3T3 cytotox 35.5µM, NPR1 antag inactive, HEK cytotox 50.1µM and FLuc inh inactive.
Screening CC(C)CCN1CCC2(CC1)OC(=O)N(Cc1ccc(O)cc1)C2(C)c1ccccc1 (configuration not stated) returned GPT2 inh inactive, 3T3 cytotox 89µM, NPR1 antag inactive, HEK cytotox inconclusive and FLuc inh inactive.
COc1ccc(C(=O)N2CCC(C(NC(=O)c3ccccc3Cl)C(=O)N3CCCCC3)CC2)cc1 (configuration not stated) was read as GPT2 inh inactive, 3T3 cytotox inconclusive, NPR1 antag inactive, HEK cytotox inactive and FLuc inh inactive.
`NC1CC(c2cc(N3CCN(c4cnccn4)CC3)nc(C3CC3)n2)C1` (configuration not stated) gave GPT2 inh inactive, 3T3 cytotox inconclusive, NPR1 antag inactive, HEK cytotox inconclusive and FLuc inh inactive.
O=C(NC1CCOCC1)C1CCCCN1Cc1ccc(-c2cccs2)cc1 (configuration not stated) was read as GPT2 inh inactive, 3T3 cytotox inconclusive and HEK cytotox 45µM.
For Cn1cc(C2=C(c3ccc(Cl)cc3Cl)C(=O)NC2=O)c2ccccc21 the results were GPT2 inh inactive.
Cc1sc2ccn(C)c(=O)c2c1C(=O)N1CCN(c2ccc(Cl)cc2)CC1 was read as GPT2 inh inactive, 3T3 cytotox inactive, NPR1 antag inactive, HEK cytotox 79µM and FLuc inh inactive.
Screening CC(=O)N1CCC(N2C(=O)c3c(c(C)nn3-c3ccccc3)C2C)CC1 (configuration not stated) returned 3T3 cytotox inconclusive and HEK cytotox inactive.
